This note sets out measurements from ChEMBL document CHEMBL4513141, “CO-ADD screening of NIH (USA) - Clinical Collection” (2021).

One test deals with Staphylococcus aureus. The conditions noted are these: Concentration 20 uM; ASSAY_TEST Inhibition of Bacterial Growth; detection method Absorption (OD600); MEDIA CAMHB; plate type 384well; NBS; CORNING #3640; time 18 hr.
Another test concerns Escherichia coli. The conditions noted are these: Concentration 20 uM; ASSAY_TEST Inhibition of Bacterial Growth; detection method Absorption (OD600); MEDIA CAMHB; plate type 384well; NBS; CORNING #3640; time 18 hr.

Each structure is given as a SMILES string. Results with a measured potency or affinity are listed apart. Square brackets hold non-standard residues; d marks the D form. Peptide text beside a SMILES is read from it. pGlu = O=C1CC[C@@H](C(=O)O)N1; Thz = O=C(O)[C@@H]1CSCN1

Regarding `C[C@]12CCC(=O)C=C1CC[C@@H]1[C@@H]2[C@@H](O)C[C@@]2(C)[C@H]1CC[C@]2(O)C(=O)CO` [HYDROCORTISONE], the Inhibition in the test with Staphylococcus aureus is given as 7.72%. Consider `CC(N)C12CC3CC(CC(C3)C1)C2.Cl` (stereo not given) [RIMANTADINE HYDROCHLORIDE], for which the Inhibition is recorded as 6.08% in the test with Staphylococcus aureus and -3.07% in the test on Escherichia coli.

As to `CC(C)[N+]1(C)C2CCC1CC(OC(=O)C(CO)c1ccccc1)C2.[Br-]` (stereo not given), the Inhibition in the test with Staphylococcus aureus is on record as 9.02%. Turning to `CC[C@H](C)C(=O)O[C@H]1C[C@@H](C)C=C2C=C[C@H](C)[C@H](CC[C@@H]3C[C@@H](O)CC(=O)O3)[C@H]21` [LOVASTATIN], the Inhibition is reported as 9.76% in the test with Staphylococcus aureus and 0.96% in the test with Escherichia coli. The matching figures for `O=C1CC[C@@H](C(=O)N2CSC[C@H]2C(=O)O)N1` [PIDOTIMOD] ([pGlu]-[Thz]-OH): 9.9% and 2.88%. `CN(Cc1cnc2nc(N)nc(N)c2n1)c1ccc(C(=O)N[C@@H](CCC(=O)O)C(=O)O)cc1.O`: the Inhibition in the test on Staphylococcus aureus is listed as 8.23%.

`O=C1CN(/N=C/c2ccc(-c3ccc([N+](=O)[O-])cc3)o2)C(=O)[N-]1.[Na+]` [DANTROLENE SODIUM]: the Inhibition with Staphylococcus aureus is given as 4.1%; in the test on Escherichia coli it was -9.64%. The matching figures for `CC(C)(C#N)c1cc(Cn2cncn2)cc(C(C)(C)C#N)c1` [ANASTROZOLE]: -10.48% and 4.02%. The matching figures for `Nc1nc(O)c2ncn(CCC(CO)CO)c2n1` [PENCICLOVIR]: 6.12% and 2.89%. The matching figures for `COCCCC/C(=N\OCCN)c1ccc(C(F)(F)F)cc1.O=C(O)/C=C\C(=O)O` [FLUVOXAMINE MALEATE]: 7.49% and 3.58%. Regarding `CC1=C(C(=O)O)N2C(=O)[C@@H](NC(=O)[C@H](N)c3ccccc3)[C@H]2SC1.O` [CEPHALEXIN], the Inhibition in the test with Staphylococcus aureus is -0.36%. Turning to `CN1CCC(=C2c3ccccc3C=Cc3ccccc32)CC1.Cl` [CYPROHEPTADINE HYDROCHLORIDE], the Inhibition was 5.98% in the test with Staphylococcus aureus and 6.77% in the test on Escherichia coli. Turning to `COc1ccc2cc([C@H](C)C(=O)[O-])ccc2c1.[Na+]` [NAPROXEN SODIUM], the Inhibition in the test with Staphylococcus aureus is recorded as 6.58%. Turning to `CC(C)(C)NCC(O)c1ccc(O)c(CO)c1.CC(C)(C)NCC(O)c1ccc(O)c(CO)c1.O=S(=O)(O)O` (stereo not given) [ALBUTEROL SULFATE], the Inhibition in the test with Staphylococcus aureus stood at 8.55%; in the test with Escherichia coli, 5.03%.

In the case of `CN(C)CCOC(c1ccccc1)c1ccccc1.Cl` [DIPHENHYDRAMINE HYDROCHLORIDE], in the test with Staphylococcus aureus, the Inhibition is reported as -13.43%. As for `O=C(O)CCc1nc(-c2ccccc2)c(-c2ccccc2)o1` [OXAPROZIN], the Inhibition in the test with Staphylococcus aureus was determined as 10.43%; in the test on Escherichia coli it was 2.77%. For the compound `COc1cc(C[C@@H](CO)[C@H](CO)Cc2ccc(O)c(OC)c2)ccc1O` [(+)-SECOISOLARICIRESINOL], the results for the Inhibition with Staphylococcus aureus and with Escherichia coli were 14.2% and -3.86%, respectively. The matching figures for `N[C@@H]1CONC1=O` [CYCLOSERINE]: 14.71% and 1.47%. The matching figures for `N[C@@H](Cc1cc(I)c(Oc2cc(I)c(O)c(I)c2)c(I)c1)C(=O)O` [LEVOTHYROXINE]: -5.39% and -12.96%. For the compound `O=C(O)c1cc(-c2ccc(F)cc2F)ccc1O` [DIFLUNISAL], the Inhibition with Staphylococcus aureus was -11.25%; with Escherichia coli, 6.27%.

`CC(=O)/N=c1/sc(S(N)(=O)=O)nn1C` [METHAZOLAMIDE]: the Inhibition in the test on Staphylococcus aureus turned out to be 5.78%; in the test with Escherichia coli it was 3.59%. `CC(C)(C(=O)O)c1ccc(C(O)CCCN2CCC(C(O)(c3ccccc3)c3ccccc3)CC2)cc1.Cl` (stereo not given) [FEXOFENADINE HYDROCHLORIDE]: the Inhibition in the test on Staphylococcus aureus is listed as 11.48%. Same read-out and setting: under `CCOC(=O)N1CCC(=C2c3ccc(Cl)cc3CCc3cccnc32)CC1` [LORATADINE] stands 11.88%. As for `CN(C)CCOC(C)(c1ccccc1)c1ccccn1.O=C(O)CCC(=O)O` (stereo not given) [DOXYLAMINE SUCCINATE], the Inhibition with Staphylococcus aureus was 2.51%; in the test on Escherichia coli it was 3.89%. The matching figures for `OCc1cccnc1` [NICOTINYL ALCOHOL]: 10.46% and 0.45%.

Take `CC(=O)Nc1nnc(S(N)(=O)=O)s1` [ACETAZOLAMIDE]: the Inhibition with Staphylococcus aureus is 15.7%; in the test on Escherichia coli, -1.89%. The matching figures for `CC1=C(CC(=O)O)c2cc(F)ccc2/C1=C\c1ccc([S+](C)[O-])cc1` (stereo not given): 2.19% and 3.68%. The matching figures for `Nc1nnc(-c2cccc(Cl)c2Cl)c(N)n1` [LAMOTRIGINE]: 8.71% and 4.49%. Turning to `CCc1ccc(CCOc2ccc(CC3SC(=O)NC3=O)cc2)nc1.Cl` (stereo not given) [PIOGLITAZONE HYDROCHLORIDE], the Inhibition in the test with Staphylococcus aureus is recorded as 3.82%; with Escherichia coli, -0.97%. In the case of `Cc1cnc(C(=O)NCCc2ccc(S(=O)(=O)NC(=O)NC3CCCCC3)cc2)cn1` [GLIPIZIDE], the Inhibition in the test with Staphylococcus aureus is reported as 13.08%. With `CC(=O)CCCCn1c(=O)c2c(ncn2C)n(C)c1=O` [PENTOXIFYLLINE], the Inhibition with Staphylococcus aureus is reported as 15.42%; with Escherichia coli, 2.27%. The matching figures for `Cn1cnc([N+](=O)[O-])c1Sc1ncnc2[nH]cnc12` [AZATHIOPRINE]: 18.19% and 3.51%.
